Measured values from the supplement of paper PMC7393113.
Where “and” joins values, the source holds several entries; their conditions need not be identical. Identical values can stand only once. Counter-ions that a name gives are not always drawn. ± gives the standard deviation of the averaged measurements.

These compounds were tested on iBMDM (immortalised mouse bone-marrow-derived macrophages), LPS-stimulated (assay: mitochondrial superoxide (MitoSOX fluorescence) fold increase over unstimulated control; higher = more LPS-induced mitochondrial ROS (less inhibition)). Settings: inhibitor concentration: 500 nM; LPS: 100 ng/ml; time after LPS: 1 h.
Outline: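 After 20 h in phenol-red-free 1% FCS/DMEM in black 96-well plates, immortalised mouse bone-marrow-derived macrophages were exposed to kinase inhibitors (500 nM) for 30 min, 1 μM MitoSox for 10 min and then LPS (100 ng/ml). A ClarioStar plate reader recorded fluorescence at 510/580 nm every 60 min for 4 h. The reported mitochondrial superoxide is the mean fold induction versus untreated macrophages over triplicate wells.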
Work on O=C(O)c1ccc(Nc2ncc3c(n2)-c2ccc(Cl)cc2C(c2c(F)cccc2F)=NC3)cc1 yielded a mitochondrial superoxide of 1.37 ± 0.045.
CNC(=O)c1cc(Oc2ccc(NC(=O)Nc3cc(C(C)(C)C)nn3-c3ccc4ncccc4c3)c(F)c2)ccn1 [DCC-2036 (Rebastinib)] was tested, and the mitochondrial superoxide was 1.17 ± 0.012.
Work on C#Cc1cccc(Nc2ncnc3cc(OCCOC)c(OCCOC)cc23)c1 [Erlotinib HCl (OSI-744)] yielded a mitochondrial superoxide of 1.62 ± 0.033.
Compound CN1CCN(c2nc(C3=C(c4c[nH]c5ccccc45)C(=O)NC3=O)c3ccccc3n2)CC1 [Sotrastaurin] has a mitochondrial superoxide of 1.41 ± 0.015.
Cc1cc(C)c(/C=C2\C(=O)Nc3ccccc32)[nH]1 [Semaxanib (SU5416)] showed a mitochondrial superoxide of 1.19 ± 0.012.
In the case of C=CC(=O)Nc1cccc(Nc2nc(Nc3ccc(OCCOC)cc3)ncc2F)c1, the mitochondrial superoxide is reported as 1.17 ± 0.03.
For CN(c1ncccc1CNc1nc(Nc2ccc3c(c2)CC(=O)N3)ncc1C(F)(F)F)S(C)(=O)=O, the mitochondrial superoxide was 1.27 and 1.06.
With O=c1cc(-c2cccc3c2Sc2ccccc2S3)oc(N2CCOCC2)c1 the mitochondrial superoxide was 1.39 ± 0.034.
Work on O=C(O)[C@]1(Cc2cccc(Nc3nccs3)n2)CC[C@@H](Oc2cccc(Cl)c2F)CC1 yielded a mitochondrial superoxide of 1.22 ± 0.027.
In the case of O=C1Nc2ccc(I)cc2C1=Cc1cc(Br)c(O)c(Br)c1, the mitochondrial superoxide is reported as 1.1 ± 0.039.
In the case of CCN1CCN(Cc2ccc(-c3cc4c(N[C@H](C)c5ccccc5)ncnc4[nH]3)cc2)CC1, the mitochondrial superoxide is reported as 1.08 ± 0.019.
Clc1ccc(Nc2nnc(Cc3ccncc3)c3ccccc23)cc1 [Vatalanib (PTK787) 2HCl] was tested, and the mitochondrial superoxide was 1.42 ± 0.075.
Work on C=CC(=O)Nc1cccc(Oc2nc(Nc3ccc(N4CCN(C)CC4)cc3OC)ncc2Cl)c1 yielded a mitochondrial superoxide of 1.42 ± 0.03.
Work on CCn1c(-c2nonc2N)nc2c(C#CC(C)(C)O)ncc(OC[C@H]3CCCNC3)c21 yielded a mitochondrial superoxide of 1.3 ± 0.025.
